Mtb FBA inh: Mtb fructose-bisphosphate aldolase inhibition; 360,000 compounds, 2.3% hits; inhibition, % at 1 µM; P9WQA3; purified M. tuberculosis FBA, fluorescence read-out
Target sequence (P9WQA3 whole entry, looked up): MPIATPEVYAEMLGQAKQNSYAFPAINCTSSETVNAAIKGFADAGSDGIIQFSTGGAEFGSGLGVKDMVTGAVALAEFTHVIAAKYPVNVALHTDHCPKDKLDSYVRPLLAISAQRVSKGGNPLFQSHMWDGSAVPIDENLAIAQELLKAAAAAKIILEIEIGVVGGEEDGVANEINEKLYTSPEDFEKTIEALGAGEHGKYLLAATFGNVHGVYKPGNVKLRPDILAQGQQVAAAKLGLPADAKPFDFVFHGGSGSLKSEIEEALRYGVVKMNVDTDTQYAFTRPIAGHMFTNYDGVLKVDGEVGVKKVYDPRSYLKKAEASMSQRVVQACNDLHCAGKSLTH
GDH-TPI counter-1: inhibits GDH-TPI coupling enzymes, artifact for Mtb FBA screen | GDH-TPI coupled enzyme counterscreen, NADH absorbance | inhibition, % at 4.8 µM | 360,000 compounds, 1.2% hits | AID 588335; in the data active = inhibition above about 30%
Anthrax LF inh2: anthrax lethal factor protease inhibition. multiplex microsphere protease cleavage assay, LF. inhibition, % at 10 µM. P15917. 360,000 compounds, 0.12% hits; in the data active = inhibition above about 30%; inconclusive = no clear call, values can overlap the other calls
BoNT-F LC inh: BoNT F light chain protease inhibition; inhibition, % at 10 µM; Multiplex microsphere protease cleavage assay, flow cytometry; 360,000 compounds, 0.22% hits; AID 588497; in the data active = inhibition above about 35%, passing the limit was not always enough; inconclusive = no clear call, values can overlap the other calls
Autofluor counter: compound fluorescence in toxin protease inhibitor counterscreen; compound autofluorescence counterscreen, microsphere flow cytometry; hits give high values; AID 624483; 360,000 compounds, 3.1% hits; fluorescence intensity (test concentration not listed); in the data active = fluorescence intensity above about 16000; inconclusive = no clear call, values can overlap the other calls
BoNT-A LC inh2: BoNT A light chain protease inhibition; multiplex microsphere protease substrate cleavage, flow cytometry; inhibition, % at 10 µM; 360,000 compounds, 0.17% hits; in the data active = inhibition above about 30%; inconclusive = no clear call, values can overlap the other calls
Mtb FBA confirm: confirmation of M. tuberculosis fructose-bisphosphate aldolase inhibitors | inhibition, % at 1 µM | shares compounds with Mtb FBA inh | 5,600 compounds, 78% hits | purified M. tuberculosis FBA, fluorescence read-out
GDH-TPI counter-2: inhibits GDH-TPI coupling enzymes, flagging Mtb FBA hits; GDH-TPI coupled enzyme counterscreen, fluorescence; AID 652141; shares compounds with Mtb FBA inh; inhibition, % at 1 µM; 5,600 compounds, 81% hits; in the data active = inhibition above about 10%
GDH-TPI dose: inhibits GDH-TPI coupling enzymes in dose response; GDH-TPI coupled enzyme assay, fluorescence, artifact counterscreen; 170 compounds, 79% hits; shares compounds with Mtb FBA inh; IC50, µM; call rule not given here
Hits are given with their value. Hits are enriched below; roughly 6.6% of the tested compounds scored in any of these assays. Cut-off read from the data, not from the text of the source, unless noted: active = inhibition above about 27%; inactive = the rest.

How did Cc1nc2ccc(NC(=O)N3CCOCC3)cc2nc1C do in these assays?
Mtb FBA inh: 43; GDH-TPI counter-1: inactive; Anthrax LF inh2: inactive; BoNT-F LC inh: inactive; Autofluor counter: inactive; BoNT-A LC inh2: inactive; Mtb FBA confirm: active; GDH-TPI counter-2: 147

What do the screens show for `CC1CCc2c(sc(NC(=O)c3ccc(N4C(=O)CCC4=O)cc3)c2C(N)=O)C1` (centres undefined)?
Mtb FBA inh: inactive; GDH-TPI counter-1: inactive

How did Cc1cc(=O)oc2cc(OCCCC[n+]3ccccc3)ccc12 do in these assays?
Mtb FBA inh: 34.6; GDH-TPI counter-1: inactive; Anthrax LF inh2: inactive; BoNT-F LC inh: inactive; Autofluor counter: inactive; BoNT-A LC inh2: inactive; Mtb FBA confirm: 168.6; GDH-TPI counter-2: active

Results for CC1(C)CC(NCCN2CCN(C3=CC(=C(C#N)C#N)CC(C)(C)C3)CC2)=CC(=C(C#N)C#N)C1 ?
Mtb FBA inh: inactive; GDH-TPI counter-1: inactive; Anthrax LF inh2: inactive; BoNT-F LC inh: inactive; Autofluor counter: inactive; BoNT-A LC inh2: inactive

What do the screens show for `N#Cc1cc(-c2cccc(Cl)c2)c[nH]c1=O`?
Mtb FBA inh: 46.0; GDH-TPI counter-1: inactive; Anthrax LF inh2: inactive; BoNT-F LC inh: inactive; Autofluor counter: inactive; BoNT-A LC inh2: inactive; Mtb FBA confirm: inactive; GDH-TPI counter-2: inactive; GDH-TPI dose: 4.11

How did O=C(NC1CCCC1)c1ccc2c(c1)N(Cc1ccc(F)cc1)CCS2 do in these assays?
Mtb FBA inh: 71.7; GDH-TPI counter-1: inactive; Anthrax LF inh2: inactive; BoNT-F LC inh: inactive; Autofluor counter: inactive; BoNT-A LC inh2: inactive; Mtb FBA confirm: inactive; GDH-TPI counter-2: inactive

How did O=C(NCCc1ccccc1)c1cc2ncc(Br)cn2n1 do in these assays?
Mtb FBA inh: inactive; GDH-TPI counter-1: inactive; Anthrax LF inh2: inactive; BoNT-F LC inh: inactive; Autofluor counter: inactive; BoNT-A LC inh2: inactive

What do the screens show for `Cc1ccc(Nc2nc(N)nc(-c3oc4ccccc4c3C)n2)cc1`?
Mtb FBA inh: inactive; GDH-TPI counter-1: inactive; Anthrax LF inh2: inactive; BoNT-F LC inh: inactive; Autofluor counter: inactive; BoNT-A LC inh2: inactive

What do the screens show for `COc1c(F)c(F)c(C(=O)Nc2ccc(NC(=O)Cc3ccccc3)cc2)c(F)c1F`?
Mtb FBA inh: inactive; GDH-TPI counter-1: inactive; Anthrax LF inh2: inactive; BoNT-F LC inh: inactive; Autofluor counter: inactive; BoNT-A LC inh2: inactive

What do the screens show for `CCOc1ccc(C(=O)NCCN2CCCCC2)c(OCC)c1`?
Mtb FBA inh: inactive; GDH-TPI counter-1: inactive; Anthrax LF inh2: inactive; BoNT-F LC inh: inactive; Autofluor counter: inactive; BoNT-A LC inh2: inactive

What do the screens show for `COC(=O)C1=CN(Cc2ccc(F)cc2)C=C(C(=O)OC)C1c1ccc(O)c(OC)c1`?
Mtb FBA inh: inactive; GDH-TPI counter-1: inactive; Anthrax LF inh2: inactive; BoNT-F LC inh: inactive; Autofluor counter: inactive; BoNT-A LC inh2: inactive

What do the screens show for `O=c1nc2n(CCO)c3ccccc3cc-2c(=O)[nH]1`?
Mtb FBA inh: 96; GDH-TPI counter-1: inactive; Anthrax LF inh2: inactive; BoNT-F LC inh: inactive; Autofluor counter: inactive; BoNT-A LC inh2: inactive; Mtb FBA confirm: 77; GDH-TPI counter-2: 56

Results for CCC(=O)c1c(O)n(C2CCCCCC2)c(=O)[nH]c1=O ?
Mtb FBA inh: inactive; GDH-TPI counter-1: inactive; Anthrax LF inh2: inactive; BoNT-F LC inh: inactive; Autofluor counter: inactive; BoNT-A LC inh2: inactive

How did CCN(C)C1CN(Cc2cn(CCCOC)nn2)S(=O)(=O)C1 (centres undefined) do in these assays?
Anthrax LF inh2: inactive; BoNT-F LC inh: inactive; Autofluor counter: inactive; BoNT-A LC inh2: inactive

How did Cc1c(CCC(=O)O)c(=O)oc2cc(OCc3ccccc3Br)ccc12 do in these assays?
Mtb FBA inh: 61; GDH-TPI counter-1: inactive; Anthrax LF inh2: inactive; BoNT-F LC inh: inactive; Autofluor counter: inactive; BoNT-A LC inh2: inactive; Mtb FBA confirm: 99; GDH-TPI counter-2: 69

Results for CC(C)Sc1nnc(NC(=O)c2ccco2)s1 ?
Mtb FBA inh: inactive; GDH-TPI counter-1: inactive; Anthrax LF inh2: inactive; BoNT-F LC inh: inactive; Autofluor counter: inactive; BoNT-A LC inh2: inactive

How did CC(=O)CSc1ncnc2scc(-c3ccc(F)cc3)c12 do in these assays?
Mtb FBA inh: inactive; GDH-TPI counter-1: inactive; Anthrax LF inh2: inactive; BoNT-F LC inh: inactive; Autofluor counter: inactive; BoNT-A LC inh2: inactive

How did CC(C)(C)CC(C)(C)Nc1c(-c2ccc(O)cc2)nc2cnccn12 do in these assays?
Mtb FBA inh: 59; GDH-TPI counter-1: inactive; Anthrax LF inh2: inactive; BoNT-F LC inh: inactive; Autofluor counter: 16574; BoNT-A LC inh2: inactive; Mtb FBA confirm: active; GDH-TPI counter-2: active

What do the screens show for `O=c1c(-c2ccc(Cl)cc2)coc2c(CN3CCCCC3)c(O)ccc12`?
Mtb FBA inh: 27; GDH-TPI counter-1: inactive; Anthrax LF inh2: inactive; BoNT-F LC inh: inactive; Autofluor counter: inactive; BoNT-A LC inh2: inactive; Mtb FBA confirm: inactive; GDH-TPI counter-2: inactive

What do the screens show for `COc1ccc2[nH]c(=O)c(-c3noc(-c4ccccc4)n3)cc2c1`?
Mtb FBA inh: 32; GDH-TPI counter-1: inactive; Anthrax LF inh2: inactive; BoNT-F LC inh: inactive; Autofluor counter: inactive; BoNT-A LC inh2: inactive; Mtb FBA confirm: 165; GDH-TPI counter-2: 117

What do the screens show for `CCc1ccc2nc(N=C(N)N)nc(C)c2c1`?
Mtb FBA inh: 40; GDH-TPI counter-1: inactive; Anthrax LF inh2: inactive; BoNT-F LC inh: inactive; Autofluor counter: inactive; BoNT-A LC inh2: inactive; Mtb FBA confirm: 177; GDH-TPI counter-2: 133

How did COc1ccc2cc(C(=O)C3CCCN(Cc4cccc(C)n4)C3)ccc2c1 (centres undefined) do in these assays?
Mtb FBA inh: 29; GDH-TPI counter-1: inactive; Anthrax LF inh2: inactive; BoNT-F LC inh: inactive; Autofluor counter: inactive; BoNT-A LC inh2: inactive; Mtb FBA confirm: 47; GDH-TPI counter-2: 40

Results for CCN(CCCNC(=O)c1cc2c(-c3cccc(OC)c3)nn(C)c2s1)Cc1ccccc1 ?
Mtb FBA inh: 53; GDH-TPI counter-1: inactive; Anthrax LF inh2: inactive; BoNT-F LC inh: inactive; Autofluor counter: inactive; BoNT-A LC inh2: inactive; Mtb FBA confirm: 39; GDH-TPI counter-2: 43

How did Cn1cccc1C(=O)NC(=O)COC(=O)c1cc(Cl)ccc1[N+](=O)[O-] do in these assays?
Mtb FBA inh: inactive; GDH-TPI counter-1: inactive; Anthrax LF inh2: inactive; BoNT-F LC inh: inactive; Autofluor counter: inactive; BoNT-A LC inh2: inactive
